What is called AC50 is the midpoint of the concentration-response curve, whichever way the signal moves.

Hit rate of the full screen: of about 16,000 compounds, about 5,100 (32%) were called active. Inconclusive results (about 25%) are left out. Calls follow the shape of the dose curve; as a rule, active = well fitted curve in the direction sought with a large enough effect; inconclusive = small, poorly fitted or top-dose-only effect, or effect the other way; inactive = no such curve, though single readings can be large or run the other way. Some of the results follow.
% is scaled to controls: 0 for no effect and ±100 for the full control effect.

This experiment deals with Cytochrome P450 3A4 (Homo sapiens) (UniProt P08684). The experiment can be described thus: Cytochrome panel assay with activity outcomes. As to conditions: recombinant CYP, pro-luciferin dealkylation, luminescence, p450-cyp3a4; series mostly up to 57.1 µM; activity, negative = inhibition: at the top concentration.
Chain of Cytochrome P450 3A4 (Homo sapiens) (P08684 whole entry, looked up): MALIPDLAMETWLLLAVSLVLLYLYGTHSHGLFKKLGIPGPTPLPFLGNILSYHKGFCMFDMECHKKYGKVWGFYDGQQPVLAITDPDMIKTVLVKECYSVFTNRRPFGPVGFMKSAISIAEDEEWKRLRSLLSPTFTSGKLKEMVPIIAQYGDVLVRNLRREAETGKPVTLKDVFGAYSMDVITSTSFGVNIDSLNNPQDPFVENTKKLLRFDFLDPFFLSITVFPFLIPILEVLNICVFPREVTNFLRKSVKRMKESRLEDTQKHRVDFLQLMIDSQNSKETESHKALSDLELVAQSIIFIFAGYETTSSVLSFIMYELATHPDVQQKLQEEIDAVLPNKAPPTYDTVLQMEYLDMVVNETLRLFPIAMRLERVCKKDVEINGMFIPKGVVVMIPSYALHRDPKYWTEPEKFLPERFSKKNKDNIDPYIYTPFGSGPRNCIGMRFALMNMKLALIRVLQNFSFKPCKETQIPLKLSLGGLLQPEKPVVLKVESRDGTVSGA
As to `CCN1C(=O)[C@H]2[C@@H]3[C@H](O)C=CC(=O)[C@H]3CC[C@H]2C1=O`, the activity, negative = inhibition is -12.1% [at 11.4 µM] (inactive).
Still for that read-out and setting: the figure for `O=C(O)c1cccc(SSc2cccc(C(=O)O)c2)c1` is -11.9% [at 11.4 µM] (inactive).
As to `CC(=O)N1c2c(cc(Br)cc2S(=O)(=O)NCC2COc3ccccc3O2)CC1C` (centres undefined), the AC50 was 7.94 µM (active).
`O=C1c2ccccc2C(=O)c2c(NC3CCCCC3)ccc(Nc3ccc(S(=O)(=O)O)cc3)c21`: the activity, negative = inhibition was -21.4% [at 11.4 µM] (inactive).
Still for that read-out and setting: the figure for `O=C(NNc1nc2ccccc2s1)c1ccccc1F` is -13.7% (inactive).
As for `COc1ccc(C(=O)N2CCC3(CCN(Cc4ccccc4OC)CC3)CC2)cc1`, the “activity, negative = inhibition” value is -0.0167% (inactive).
For the compound `CCSc1nnc(NC(=O)Cc2ccccc2OC)s1`, the “activity, negative = inhibition” value was -9.72% (inactive).
For `COc1ccc(-c2nc3cnc(N4CCOCC4)nc3n(C[C@H]3CCCO3)c2=O)cc1`, the “activity, negative = inhibition” value is -3.59% (inactive).
On to `CC1CCN(C(=O)Nc2ccc3nsnc3c2)CC1`, for which the “activity, negative = inhibition” value was -28.8% (inactive).
Turning to `CC(C)OC(=O)CSc1nc(-c2ccc(F)cc2)nc2ccc(F)cc12`, the “activity, negative = inhibition” value was -10.7% (inactive).
In the case of `O=c1c(-c2ccc(F)cc2)nc2cnc(N3CCNCC3)nc2n1Cc1ccc(F)cc1`, the AC50 was 7.94 µM (active).
As for `COc1ccccc1-c1nc(NCc2ccccc2)c2ccccc2n1`, the AC50 was 3.98 µM (active).
For `COc1ccccc1CNc1nc(-c2c(C)noc2C)nc2ccccc12`, the AC50 is 10 µM (active).
Regarding `O=C(CSc1c[nH]c2ccccc12)N1CCOCC1`, the AC50 was 15.8 µM (active).
For the compound `CCN1C(=O)[C@H]2[C@H]3[C@H](O)[C@H](O)C/C(=N/O[C@@H]4O[C@H](COC(C)=O)[C@@H](OC(C)=O)[C@H](OC(C)=O)[C@H]4OC(C)=O)[C@@H]3CC[C@@H]2C1=O`, the activity, negative = inhibition was -5.68% [at 11.4 µM] (inactive).
Consider `CN(Cc1ccco1)c1cc(-c2ccoc2)ncn1`, for which the “activity, negative = inhibition” value was 5.33% (inactive).
On the same count and under the same terms, as for `COc1cc(/C=N\NC(=O)C2C(=O)NCC2c2ccccc2)cc(OC)c1O` (centres undefined), the figure is -12.3% (inactive).
As to `CCOC(=O)c1c(-c2ccc(C)cc2)csc1NC(=O)C1CC=CCC1C(=O)O` (centres undefined), the activity, negative = inhibition was -2.99% [at 2.29 µM] (inactive).
Still for that read-out and setting: as for `O=C1NC(c2cccc([N+](=O)[O-])c2)=CCN1c1ccccc1O`, the figure is -24.7% (inactive).
For `O=[N+]([O-])c1ccc(N2CCCCC2)c(Cl)c1N1CCCCC1`, the “activity, negative = inhibition” value was -20.1% (inactive).
In the case of `CCC[C@H](Sc1nc(N)nc2nc[nH]c12)C(=O)O`, the activity, negative = inhibition is -4.34% [at 11.4 µM] (inactive).
Take `COc1ccc(N2CC(C(=O)OCC(=O)c3cccc(OC)c3)CC2=O)cc1` (centres undefined): the half-maximal activity concentration (AC50) is 14.1 µM (active).
Take `COCC(=O)N1CCC2(CC1)CN(C(=O)Nc1cccc(F)c1)C2`: the “activity, negative = inhibition” value was -6.8% (inactive).
Turning to `COc1ccc(-n2c(=O)cnc3cnc(Oc4ccccc4)nc32)cc1`, the AC50 is 15.8 µM (active).
For the compound `CC(C)(C)OC(=O)[C@H]([C@@H]1N[C@@H](C(=O)O)C(C)(C)S1)N1C(=O)c2ccccc2C1=O`, the “activity, negative = inhibition” value was -8.52% [at 11.4 µM] (inactive).
As for `Cn1c(C(F)(F)F)nc2c(=O)oc3ccccc3c21`, the “activity, negative = inhibition” value was -20.1% (inactive).
Still for that read-out and setting: as for `O=C1c2ccccc2C(=O)N1CCCSc1ccccc1`, the figure is -16.6% [at 11.4 µM] (inactive).
As for `COc1ccc(-c2noc(C3CCCN(C(=O)c4ccccc4OC)C3)n2)cc1OC` (centres undefined), the AC50 is 5.01 µM (active).
The same measure, in the same setting: as for `COc1ccc(CCNC(=O)C2CCN(S(=O)(=O)c3cccc4nsnc34)CC2)cc1OC`, the figure is 3.98 µM (active).
With `NS(=O)(=O)c1cc2c(cc1Cl)NC(CSCc1ccccc1)=NS2(=O)=O`, the AC50 is 12.6 µM (active).
On to `CC(C)(C)N(NC(=O)Nc1ccc(Cl)c(Cl)c1)C(=O)c1ccccc1`, for which the AC50 is 14.1 µM (active).
On the same count and under the same terms, the figure for `COCCNc1nc(-c2ccc(N(C)C)cc2)nc2ccccc12` is 12.6 µM (active); for `N=C(N)S[C@H]1c2ccccc2-c2cc([N+](=O)[O-])ccc21` it is 5.01 µM (active).
For `CC1CCCN(CC(O)COCC2COc3ccccc3O2)C1` (centres undefined), the AC50 result was “inactive”.
Turning to `CCNC(=O)c1ccc(-n2nc(C)cc2-c2ccccc2)cc1`, the “activity, negative = inhibition” value was -28.7% (inactive).
Same read-out and setting: the figure for `CCCS(=O)(=O)N1CCCC(C(=O)N2CCN(C(=O)OCC)CC2)C1` (centres undefined) is 22.2% (inactive).
Turning to `O=C(NNS(=O)(=O)c1ccc(Cl)cc1)NC1CCCCC1`, the “activity, negative = inhibition” value was 14.5% (inactive).
Regarding `c1ccc2nc(C3=NCCN3)ccc2c1`, the “activity, negative = inhibition” value is 7.89% (inactive).
Take `O=C(Nc1ccccc1)N1CCCC(c2nc(-c3ccc(F)cc3)no2)C1` (centres undefined): the AC50 is 14.1 µM (active).
Still for that read-out and setting: as for `O=C(CSCc1cccc(Br)c1)N/N=C/c1ccc2c(c1)OCO2`, the figure is 3.98 µM (active).
Same read-out and setting: as for `Cc1noc(C)c1C(=O)N1CCC[C@@]2(CCN(c3ccccc3)C2)C1`, the figure is 5.01 µM (active); as for `CCn1c(C)c(/C=N/Nc2nc3ccccc3s2)c2ccccc21`, 8.91 µM (active).
For the compound `CCOc1cc(CNc2ccc(OC)cc2)cc(Br)c1OCC(=O)NC(C)(C)C`, the AC50 was 15.8 µM (active).
Regarding `CCN(CC)c1ccc(NC(=O)c2cnn(CC)c2)cc1`, the “activity, negative = inhibition” value is -22% (inactive).
For `CCOC(=O)c1ccc(Cl)c(NC(=O)c2ccc(-c3ccccc3)cc2)c1`, the activity, negative = inhibition is 6.61% [at 11.4 µM] (inactive).
`CCOC(=O)C1CCCN(S(=O)(=O)c2ccccc2)C1` (centres undefined): the “activity, negative = inhibition” value was -22.8% (inactive).
Still for that read-out and setting: the figure for `C[C@@H](c1ccccc1)N1C(=O)[C@H]2[C@@H]3[C@H](O)C=CC(=O)[C@H]3CC[C@H]2C1=O` is -17.4% [at 11.4 µM] (inactive); for `COc1ccc(N2CCN(C(=N)/C(C(C)=O)=C(\C)O)CC2)cc1` it is -4.11% [at 2.29 µM] (inactive); for `Cc1ccc(OC(=O)c2ccc(N3CCOCC3)c([N+](=O)[O-])c2)cc1` it is 19.3% (inactive).
Consider `N/N=C1/c2ccccc2N[C@H]1OC(=O)Nc1ccccc1`, for which the activity, negative = inhibition was -29.3% [at 11.4 µM] (inactive).
Regarding `CC(=O)NN1C(=O)/C(=C\c2ccc(C)cc2)SC1=S`, the “activity, negative = inhibition” value was -28% (inactive).
`COc1cnc(-c2ccccn2)nc1Oc1ccc(Cl)c2ccccc12`: the AC50 was 14.1 µM (active).
`CCCCNC(=S)NNC(=O)c1sccc1C`: the activity, negative = inhibition was 1.58% [at 2.29 µM] (inactive).
The same measure, in the same setting: the figure for `Cc1ccc(S(=O)(=O)N/N=C/c2ccc(OC3CSC3)cc2)cc1` is -21.9% [at 2.29 µM] (inactive); for `CCN1C(=O)[C@H]2[C@H]3[C@H](O)[C@H](O)C/C(=N/OCC[C@H]4C=C[C@H](OC(C)=O)[C@@H](COC(C)=O)O4)[C@@H]3CC[C@@H]2C1=O` it is -18.6% [at 11.4 µM] (inactive); for `O=C(c1csnn1)N1CCC2(CCCN(Cc3ccccc3)C2)CC1` it is -27.9% (inactive).
On to `COc1ccccc1NCc1nnc(SCC(=O)N/N=C/c2ccco2)n1-c1ccc(Cl)cc1Cl`, for which the AC50 is 5.01 µM (active).
For `COc1ccc(-c2nc3cnc(Nc4cccc(OC)c4)nc3n(CCC#N)c2=O)cc1`, the half-maximal activity concentration (AC50) was 3.98 µM (active).
With `COc1ccccc1CNc1ncncc1-c1cccnc1`, the AC50 is 0.794 µM (active).
In the case of `O=C(O)Cc1ccc(O)c(O)c1`, the “activity, negative = inhibition” value was -3.58% (inactive).
Still for that read-out and setting: as for `C/C(=N\OC(=O)c1ccccc1)c1cc(-c2ccc(Cl)cc2)no1`, the figure is -1.98% (inactive).
For the compound `COc1cc(C(=O)OC(C)C(=O)Nc2ccc3c(c2)OCO3)ccc1OCc1c(C)noc1C` (centres undefined), the AC50 is 0.631 µM (active).
With `CCC(C)C(NC(=O)OCc1ccccc1)C(=O)OCN1C(=O)c2ccccc2C1=O` (centres undefined), the AC50 is 7.08 µM (active).
As to `COc1ccc(CN(CCC#N)C(=S)NC(=O)c2ccccc2)cc1`, the AC50 was 14.1 µM (active).
As to `Cc1cccc(C)c1NC(=O)N1CCC(N2CCCCC2)CC1`, the “activity, negative = inhibition” value was -21.5% (inactive).
Take `O=C1C2=C(NC(=S)NC2c2ccc(Cl)cc2)NC(c2ccc(Cl)cc2)N1c1ccc(Cl)cc1` (centres undefined): the AC50 was 2.82 µM (active).
For `CCN1CCN(CCC(=O)Nc2cccc(OC)c2)CC1`, the “activity, negative = inhibition” value was -11.5% (inactive).
Still for that read-out and setting: as for `CC(C)=CCC/C(C)=C/CO/N=C1/C[C@@H](O)[C@@H](O)[C@@H]2[C@@H]3C(=O)N(Cc4ccccc4)C(=O)[C@H]3CC[C@@H]12`, the figure is -7.78% [at 11.4 µM] (inactive).
In the case of `Cc1ccc(C)c(NC(=O)C2(C)CC3c4ccccc4C2c2ccccc23)c1` (centres undefined), the half-maximal activity concentration (AC50) is 2.24 µM (active).
In the case of `CC(C)N(C(=O)CSc1nc2ccccc2n1-c1ccccc1)C(C)C`, the AC50 is 7.94 µM (active).
With `C=C(C)COc1ccc(-c2n[nH]c(C)c2-c2ccc(OC)cc2)c(O)c1`, the AC50 was 10 µM (active).
Regarding `O=C(O)CN1CCN(Cc2ccccc2)C1=O`, the AC50 entry is “inactive”.
On the same count and under the same terms, the figure for `COc1ncc2nc(-c3ccc(Cl)cc3)c(=O)n(C[C@H]3CCCO3)c2n1` is 10 µM (active); for `Cc1ccc(NC(=O)N(Cc2ccco2)C(C)c2ccco2)cc1C` (centres undefined) it is 3.16 µM (active).
As to `O=C1COc2ccccc2CN1`, the activity, negative = inhibition was 5.27% [at 2.29 µM] (inactive).
The same measure, in the same setting: the figure for `COc1cc(O)c2c(O)c3c(c4c2c1[C@@]1(C4)C(C)=CCCC1(C)C)[C@H](O)[C@@]1(O)CC(=O)C(C(N)=O)=C(O)[C@]1(O)C3=O` is -13.9% [at 11.4 µM] (inactive).
As to `O=C(O)c1c[nH]c2c(ccc3[nH]cc(C(=O)O)c(=O)c32)c1=O`, the activity, negative = inhibition is -16.3% [at 11.4 µM] (inactive).
On the same count and under the same terms, the figure for `Cc1ccc2c(c1)/C(=N/OC(=O)c1ccc(F)cc1)CCS2` is 24.5% (inactive).
Consider `CCNc1ccc(Br)cc(C(=O)/C=C/c2ccc3c(c2)OCO3)c1=O`, for which the AC50 is 17.8 µM (active).
On the same count and under the same terms, the figure for `CCN1CCN(C(c2ccccn2)c2c(NC(=O)c3ccccc3)sc(C)c2C)CC1` (centres undefined) is 8.91 µM (active); for `COc1ccccc1-c1cc(C(F)(F)F)nc(S(=O)(=O)CCCC(=O)NC(C)C)n1` it is 12.6 µM (active).
The same measure, in the same setting: the figure for `O=C(COc1ccc2ccccc2c1)Nc1ccc(Cc2ccncc2)cc1` is 0.708 µM (active).
Consider `C/C(Cn1nc([N+](=O)[O-])cc1C)=N\NC(=O)c1ccc(O)cc1O`, for which the activity, negative = inhibition is -3.84% [at 2.29 µM] (inactive).
Same read-out and setting: as for `COc1cccc2c1C(=O)c1c(O)c3c(c(O)c1C2=O)C[C@@](O)(C(=O)CO)C[C@H]3O[C@H]1C[C@@H](N)[C@H](O)[C@@H](C)O1.[W]`, the figure is -15.2% [at 11.4 µM] (inactive).
Take `N#CCSc1nc2cc(C(=O)N3CCCC3)ccc2c(=O)n1Cc1ccccc1`: the AC50 is 12.6 µM (active).
On to `Cc1ccccc1-c1nc(CS(=O)CC(=O)NCCN2CCN(Cc3ccccc3)CC2)c(C)o1` (centres undefined), for which the AC50 was 7.08 µM (active).
Still for that read-out and setting: the figure for `O=C(CCc1nc2ccccc2c(=O)[nH]1)OCC(=O)N1CCN(S(=O)(=O)c2ccccc2)CC1` is 7.94 µM (active).
Same read-out and setting: as for `CCn1c(CC(=O)Nc2ccc(C)cc2)nnc1SCC(=O)NCCc1ccccc1`, the figure is 10 µM (active).
For `Cc1ccc(C(=O)CN(C(=O)c2ccc(Cl)cc2)N2C(=O)c3ccccc3C2=O)cc1`, the AC50 was 10 µM (active).
With `CCCCNC(=O)CSc1nc2cc(OC)c(OC)cc2c(=O)n1Cc1ccc(OC)cc1`, the AC50 was 2.82 µM (active).
For `COCC(=O)N1CCC[C@@]2(CCN(c3ncccn3)C2)C1`, the AC50 entry was “inactive”.
`Cc1cc(C)n2nc(SCC(=O)N/N=C/c3ccccc3F)nc2n1`: the “activity, negative = inhibition” value was -29.4% (inactive).
On to `CC(C)NC(=O)N1CC2(CCN(C(=O)c3ccco3)CC2)C1`, for which the “activity, negative = inhibition” value was -0.152% (inactive).
Same read-out and setting: the figure for `CO/N=C(/CNC(=O)c1cccc(Cl)c1)c1ccc(Cl)cc1` is -6.99% [at 2.29 µM] (inactive).
On to `O=C(N/C(=C\c1cccnc1)C(=O)N1CCOCC1)c1cccc(Br)c1`, for which the concentration at half-maximal activity (AC50) is 1 µM (active).
As to `COc1ccc(NC(=O)CCOc2ccccc2)cc1`, the AC50 was 15.8 µM (active).
As to `O=C(Nc1cccc(F)c1)Nc1ccccn1`, the “activity, negative = inhibition” value is -1.91% (inactive).
Take `Cc1noc(C)c1COc1ccc(C(=O)NCC2CCCO2)cc1` (centres undefined): the “activity, negative = inhibition” value is -6.7% (inactive).
Still for that read-out and setting: as for `Cc1ccc(N(Cc2ccccc2)Cc2ccccc2)cc1`, the figure is -22.6% [at 11.4 µM] (inactive).

(Values after PubChem BioAssay AID1851 (National Center for Advancing Translational Sciences (NCATS), 2009).)
